Giardia FBPA inh – qHTS Assay for Inhibitors of Fructose-1,6-bisphosphate Aldolase from Giardia Lamblia; A8B2U2; purified Giardia FBPA; Potency, µM (series often up to 59.6 µM), most hits filed as inhibitors; 290,000 tested, 0.71% active; AID 2451, 2010; note: nearly all actives have a fitted effect of over 55% in size
Target sequence (A8B2U2 whole entry, looked up): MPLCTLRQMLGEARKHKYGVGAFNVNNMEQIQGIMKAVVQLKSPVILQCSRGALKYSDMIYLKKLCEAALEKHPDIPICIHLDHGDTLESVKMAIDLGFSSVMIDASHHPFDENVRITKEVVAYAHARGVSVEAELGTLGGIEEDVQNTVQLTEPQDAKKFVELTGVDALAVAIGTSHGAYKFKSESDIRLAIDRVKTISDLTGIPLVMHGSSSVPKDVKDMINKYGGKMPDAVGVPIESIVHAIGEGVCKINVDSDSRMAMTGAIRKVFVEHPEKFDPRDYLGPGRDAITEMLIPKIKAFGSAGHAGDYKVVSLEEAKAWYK
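Giardia FBPA (40 nM reagent) was preincubated 10 min at RT with compound (up to 57.5 uM final), then substrate plus GAPDH/TPI/NAD/arsenate coupling system with diaphorase/resazurin was added; resorufin fluorescence (525/598 nm) was read after 20 min.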
AmpC inh no detg – qHTS Inhibitors of AmpC Beta-Lactamase (assay without detergent). P00811. AmpC nitrocefin hydrolysis, absorbance 480 nm, 0.0001% Triton. Potency, µM (doses to about 57.1 µM), usual class: inhibitors. 330,000 tested, 0.52% active. AID 485341, 2010; note: nearly all actives have a fitted effect of over 20% in size
Target sequence (P00811 whole entry, looked up): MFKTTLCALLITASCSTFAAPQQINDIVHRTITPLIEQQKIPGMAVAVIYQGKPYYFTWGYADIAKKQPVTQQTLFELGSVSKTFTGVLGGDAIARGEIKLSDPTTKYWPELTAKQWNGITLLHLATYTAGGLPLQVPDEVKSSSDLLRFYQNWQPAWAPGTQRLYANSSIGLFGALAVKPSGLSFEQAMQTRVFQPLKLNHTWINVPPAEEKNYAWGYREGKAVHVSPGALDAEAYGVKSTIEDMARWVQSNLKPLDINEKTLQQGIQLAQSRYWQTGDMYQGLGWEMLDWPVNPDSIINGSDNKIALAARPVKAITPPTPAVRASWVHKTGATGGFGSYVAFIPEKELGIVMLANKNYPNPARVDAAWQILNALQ
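AmpC (5.3 nM in the dispensed reagent) in 20 mM phosphate pH 7.0 with 0.01% (detergent screen) or 0.0001% Triton X-100 was preincubated with compounds for 15 min at room temperature. Nitrocefin was then added from an 800 uM solution, and hydrolysis was followed at 480 nm.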
AmpC inh detg – qHTS Inhibitors of AmpC Beta-Lactamase (assay with detergent). 370,000 tested, 0.041% active. Potency, µM (top dose mostly 114 µM), hits mostly inhibitors. AmpC hydrolysis of nitrocefin, absorbance 480 nm, 0.01% Triton. AID 485294, 2010. P00811; note: nearly all actives have a fitted effect of over 25% in size
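20 mM phosphate pH 7.0 + 0.01% (detergent screen) or 0.0001% Triton X-100; 5.3 nM AmpC reagent; cpd preinc 15 min RT; nitrocefin (800 uM stock) to start; A480 q20 s × 4 min; Activity was normalised to no-enzyme and no-compound control wells.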
Sm TGR inh – qHTS Assay for the Inhibitors of Schistosoma Mansoni Peroxiredoxins; purified TGR, DTNB reduction, TNB absorbance 405 nm; Potency, µM (series often up to 114 µM), hits mostly inhibitors; 360,000 tested, 3% active; note: nearly all actives have a fitted effect of over 60% in size
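Kinetic colorimetric format: TGR-catalysed, NADPH-driven DTNB reduction monitored via TNB absorbance. Enzyme dispensed at 20 nM; compound exposure 15 min at room temperature before reaction start.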
RE007 growth inh – qHTS Assay for Inhibitors of the HIV-1 protein Vpr; Potency, µM (highest dose often 92.2 µM), usual class: inhibitors; 360,000 tested, 0.21% active; S. pombe RE007 Vpr strain, BacTiter-Glo ATP luminescence, 24 h; AID 651644, 2012; active = well fitted falling curve with a large enough effect; inconclusive = small, poorly fitted or top-dose-only effect; inactive = no such curve, though single readings can be large or run the other way; note: nearly all actives have a fitted effect of over 50% in size
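Fission yeast RE007 carrying one integrated HIV-1 vpr copy, seeded at OD 0.01 in PMG+AL medium with 23 nL pinned compound. Grown 24 h at 30 degrees; viability read by BacTiter-Glo luminescence after 5 min.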
Each line names hits and unclear results; the compound was inactive in the other large screens; ! = not confirmed by another sample. A selection: hits, their analogues and other compounds. The true share with any hit is near 3.4%. Unless noted, calls come from the whole dose curve; as a rule, active = well fitted curve in the direction sought with a large enough effect; inconclusive = small, poorly fitted or top-dose-only effect, or another doubt; inactive = no such curve, though single readings can be large; an effect the other way counts as inactive or inconclusive.

O=Nc1ccc(NOC(=O)c2ccc(Br)cc2)cc1	none (no result: Giardia FBPA inh, RE007 growth inh)
Cc1oc(-c2ccc(Cl)cc2)nc1CN1CCCC(C(=O)NCCCN2CCOCC2)C1 (stereo not given)	Sm TGR inh 79.4µM
O=C1C2=CC[C@H]3C(=O)N(C4CCCCC4)C(=O)[C@@H]3[C@@H]2[C@H](O)[C@@H]2O[C@H]12	none (no result: AmpC inh no detg, AmpC inh detg, Sm TGR inh, RE007 growth inh)
Cc1ccccc1OCC(=O)Nc1ccc2nc(SCCOc3ccccc3)sc2c1	none (no result: Giardia FBPA inh, AmpC inh no detg, RE007 growth inh)
CCOC(=O)C1CCN(Cc2nc3ccc([N+](=O)[O-])cc3c(=O)n2-c2ccc(OC)cc2OC)CC1	Sm TGR inh 32µM
Cc1cc(Br)cc2c1NC(=O)C2(c1c(C)n(C)n(-c2ccccc2)c1=O)c1c(C)n(C)n(-c2ccccc2)c1=O	Sm TGR inh 45µM
Clc1cccc(-c2ccc(CNCc3ccccn3)o2)c1	Sm TGR inh 13µM
Cc1ccc(S(=O)(=O)NCc2ccccc2)cc1C(=O)N1CCN(S(=O)(=O)c2ccccc2F)CC1	none (no result: Giardia FBPA inh, AmpC inh no detg, AmpC inh detg, Sm TGR inh)
Cc1ccccc1C(=O)NC(=S)NCC(=O)c1ccccc1	none
Cc1cccc(CS(=O)(=O)Cc2ccc(C(=O)O)o2)c1	Sm TGR inh 25.1µM
CCNC(=S)N(Cc1ccco1)Cc1cc2cc3c(cc2[nH]c1=O)OCCO3	none
O=C(N/N=C/c1ccc(N2CCOCC2)o1)c1cccc([N+](=O)[O-])c1	Giardia FBPA inh inconclusive, Sm TGR inh 11µM
COc1ccc2c(c1)O/C(=C\c1ccccc1C)C2=O	none
CS(=O)(=O)N(Cc1cccc(CN(C(C(=O)O)c2ccccc2)S(C)(=O)=O)c1)C(C(=O)O)c1ccccc1 (stereo not given)	Sm TGR inh 5µM
CCn1cnc2c1c(=O)n(Cc1nnc3n1-c1ccccc1SC3)c(=O)n2Cc1ccccc1	none
NC(=O)c1ccc(-n2c(CCC(=O)O)ccc2-c2cccs2)cc1	AmpC inh detg inconclusive, Sm TGR inh 2µM
CCOC(=O)c1c(NC(=O)COc2cc(C)ccc2C(C)C)sc2c1CCCC2	none (no result: Giardia FBPA inh, AmpC inh no detg, RE007 growth inh)
COC(=O)c1c(C)oc2c1cc(NS(=O)(=O)c1ccc(C(=O)O)cc1)c1ccccc12	Giardia FBPA inh inconclusive, Sm TGR inh 50µM
COc1ccc(N2C(=O)/C(=C/c3cccs3)C(=O)NC2=S)cc1	Sm TGR inh 35µM
CC(=O)Nc1ccc(C)cc1	none (no result: Giardia FBPA inh)
c1ccc(CCn2nnnc2CN2CCc3ccccc32)cc1	Sm TGR inh 12.6µM
c1ccc(OCc2noc(CN3CC[C@@H]4CCCC[C@H]4C3)n2)cc1	none
C=Cc1c(C)/c2[n-]/c1=C\c1[n-]c(c(CC)c1C)/C=c1\[n-]c3c(c1C)C(=O)C(C(=O)[O-])C=3c1[n-]c(c(C)c1CCC(=O)[O-])\C=2.[Cu].[Na+].[Na+] (stereo not given)	Giardia FBPA inh 14µM (no result: AmpC inh no detg, AmpC inh detg, Sm TGR inh, RE007 growth inh)
C=CCN1C(=O)/C(=N/n2cnnc2)c2ccccc21	none
C/C(=N\NC(=S)NC(C)C)c1ccccc1	AmpC inh detg inconclusive, Sm TGR inh 0.398µM
CCCC1=C(C(=O)OCC)C(c2ccc(OC)c(CSc3ccccn3)c2)C(C#N)=C(N)O1 (stereo not given)	Sm TGR inh 31.6µM, RE007 growth inh inconclusive
O=C(c1cc(-c2ccco2)on1)N1CCc2ccccc2C1	Sm TGR inh 12.6µM
Cc1ccc(-c2ccccc2NC(=O)CCl)o1	Sm TGR inh 32µM
CSc1ccccc1C(=O)NC1CC2CCC1C2 (stereo not given)	none
CC(CCc1ccccc1)OS(N)(=O)=O (stereo not given)	AmpC inh detg inconclusive
COc1cc(N)c(Cl)cc1C(=O)OCC(=O)Nc1cccnc1Cl	AmpC inh no detg 35µM, AmpC inh detg inconclusive (no result: Giardia FBPA inh)
CCOc1cc(CNc2ccc(N3CCCC3)cc2)cc(Cl)c1OC	Giardia FBPA inh inconclusive, Sm TGR inh 25.1µM, RE007 growth inh inconclusive
COCCCNC(=S)NC1CC2CCCC(C1)N2Cc1ccco1 (stereo not given)	AmpC inh no detg 1.8µM
COC(=O)COc1ccc2c(c1)O/C(=C\c1ccco1)C2=O	Sm TGR inh 18µM
N#CC1=C2SCN(c3ccccc3)CN2C(=O)CC1c1ccccc1Cl (stereo not given)	Giardia FBPA inh inconclusive, Sm TGR inh 22.4µM
Cn1nnnc1SCC1=C(C(=O)O)N2C(=O)[C@@H](NC(=O)[C@H](O)c3ccccc3)[C@H]2SC1	Giardia FBPA inh inconclusive
CN(C)c1ccc(C(CN)c2c[nH]c3ccccc23)cc1 (stereo not given)	none
COc1ccc(S(=O)(=O)CCC(=O)NCCc2ccc(S(N)(=O)=O)cc2)cc1	Sm TGR inh 40µM
CCC1CCCCN1C(=O)COc1cc(=O)n(C)c2ccccc12 (stereo not given)	none
CCC(=O)NC(NC(=S)Nc1cccc2cccnc12)C(Cl)(Cl)Cl (stereo not given)	AmpC inh detg inconclusive
CC(NC(=O)c1ccc(CS(=O)(=O)c2cccc(C(F)(F)F)c2)o1)c1ccc2c(c1)OCCO2 (stereo not given)	AmpC inh detg inconclusive
O=C(Cn1ccn(-c2cccc(Cl)c2)c(=O)c1=O)c1ccc(F)cc1	none (no result: Giardia FBPA inh, AmpC inh no detg, RE007 growth inh)
Cc1cccc2c1-c1sc(C(=O)N3CCN(c4ccccc4)CC3)cc1CO2	none (no result: Giardia FBPA inh, AmpC inh no detg, RE007 growth inh)
CSc1ncccc1C(=O)Nc1cccc(C)n1	none
O=C1c2ccccc2-c2onc3c(N4CCN(CCO)CC4)cc(N4CCN(C(=O)c5ccco5)CC4)c1c23	Sm TGR inh 3.5µM
CCN1C(=O)/C(=C/c2nc3ccccc3c(=O)[nH]2)c2ccccc21	AmpC inh detg inconclusive
CCCn1c(SCC(=O)N2CCCc3ccccc32)nc2c1c(=O)n(C)c(=O)n2C	AmpC inh detg 35µM
N#CC1=C2SCN(C3CCCCC3)CN2C(=O)CC1c1ccc(F)cc1 (stereo not given)	Sm TGR inh 3.5µM (no result: Giardia FBPA inh, AmpC inh no detg, RE007 growth inh)
COc1ccccc1CNc1ccc(N2CCCCC2)cc1	Giardia FBPA inh inconclusive, AmpC inh detg inconclusive, Sm TGR inh 10µM
COc1ccccc1CCNC(=O)C(=O)NCC1OCCN1S(=O)(=O)c1ccc(OC)c(OC)c1 (stereo not given)	none
Cc1c(CN2CCCC(C)C2)c(O)n(CCO)c(=O)c1C#N (stereo not given)	none
CCCCSc1nnc([C@@H]2CCCN2C(=O)OC(C)(C)C)o1	AmpC inh detg 32µM
Cc1ccc(C2CC(=O)Nc3cc4c(cc32)OCO4)o1 (stereo not given)	AmpC inh detg inconclusive
COc1c(O)c(=O)n2c3ccccc3c3ccnc1c32	Sm TGR inh 3.98µM (no result: Giardia FBPA inh)
CCN(CC)c1ccc(NC(=O)/C=C\c2ccccc2Cl)cc1	none
C=CCn1c(O)c(N=NC(=O)CNC(=O)/C=C/c2ccco2)c2ccccc21	Sm TGR inh 17.8µM
Cc1ccccc1N(C)S(=O)(=O)c1nnc(NC(=O)c2ccco2)s1	AmpC inh no detg inconclusive, Sm TGR inh 25µM!

Screening data from PubChem BioAssay.
